Data from PubChem BioAssay AID463173 (ICCB-Longwood Screening Facility, Harvard Medical School, 2010).
In all, about 52,000 compounds went through this assay and about 4,300 (8.3%) were called active. This excerpt belongs to a sample that is enriched for actives. Unmarked numbers belong to inactive results. No stated cut-off is given here; in the data, active means survival mostly below about 52% (no sharp cut-off); inactive means mostly above about 56%.

Each compound was assayed on DeltatarO mutant (assay: growth inhibition of S. aureus wild type versus tarO mutant, primary screen, teichoic acid synthesis inhibitors, RN4220, OD600 (AID 463173)). Conditions: OD600, 18 h, hits give low values, screened at 18.75 µg/mL (by protocol).

| SMILES | survival |
| --- | --- |
| COc1ccc(-c2nc(CSCC(=O)N3CCN(c4cccc(C)c4C)CC3)c(C)o2)cc1OC | 49% |
| Cc1ccc(CNS(=O)(=O)c2cc3c(cc2C)NC(=O)CO3)cc1 | 79% |
| COc1ccc(-c2nc3ccccc3o2)cc1NC(=O)CSc1ccc(Cl)cc1 | 72% |
| COc1cccc(COC(=O)c2ccc(-c3nnn(Cc4cccc(OC)c4)n3)cc2)c1 | 67% |
| COCCCN1C(=O)c2ccccc2CC1(C)C(=O)NC1CCCCC1 (centres undefined) | 97% |
| CC1CCCN(S(=O)(=O)c2ccc(N3CCCCS3(=O)=O)cc2)C1 (centres undefined) | 74% |
| COc1ccc(Nc2c(-c3ccc(C)o3)nc3cc(C)ccn23)cc1 | 75% |
| CCOc1ccc(NCc2nc3ccccc3n2CCOc2ccc(C)cc2)cc1 | 1% (active) |
| O=C(NCc1ccccc1)c1ccc2c(c1)sc1nc(-c3ccc(F)cc3)cn12 | 101% |
| COC(=O)c1cc(OC)c(OC)cc1NC(=O)c1ccc2c(c1)CCN2S(C)(=O)=O | 37% (active) |
| CCC1CN(C(=O)N2CCC(C(=O)NCCCc3ccccc3)CC2)c2ccccc2O1 (centres undefined) | 69% |
| COc1ccc(-c2nnc(SCCOc3ccccc3C)o2)cc1OC | 64% |
| Cc1ccc(Cn2c(CO)cnc2SCC(=O)Nc2ccc(C)c(Cl)c2)cc1 | -5% (active) |
| CCCC12CN3CC(CCC)(CN(C1)C3c1ccc(OCc3ccccc3)cc1)C2=O (centres undefined) | 112% |
| C=CCN=C1SCC(=O)N1S(=O)(=O)c1ccc(C)cc1 | 60% (active) |
| CCN1CCN(c2oc(-c3ccc(COc4ccccc4C)o3)nc2C#N)CC1 | 82% |
| CC(C)OC(=O)Cn1nnc(-c2ccccc2)n1 | 82% |
| N#Cc1ccccc1NC(=O)c1cccs1 | 93% |
| COc1ccc(-c2nn(-c3ccc(C)cc3)c3c2cnc2ccc(C)cc23)cc1OC | 76% |
| COc1cc(OC)c(NC(=O)C(C)n2c(=O)cc(-c3ccccc3)c3c(C)nn(C)c32)cc1Cl (centres undefined) | 83% |
| Cc1ccc(-c2nn3c(=O)cc(CN4CCN(C(=O)/C=C/c5ccccc5)CC4)nc3s2)cc1 | 68% |
| Cc1ccc(-n2ncc(C(=O)NCc3ccco3)c2C2CCN(C(=O)OC(C)(C)C)CC2)c(C)c1 | 25% (active) |
| COc1ccc(OC)c(-c2cc(C(=O)Nc3cccc(Cl)c3C)no2)c1 | 2% (active) |

| SMILES | survival |
| --- | --- |
| N#Cc1c(C(F)(F)F)cc(-c2cccs2)nc1SCc1ccc(F)cc1 | 125% |
| CCC(C)NC(=O)CCCc1nnc2n(CC(C)C)c(=O)c3sccc3n12 (centres undefined) | 94% |
| CCC(=O)N1CCc2cc(S(=O)(=O)NCCC(=O)NC(C)c3ccccc3)ccc21 (centres undefined) | 85% |
| CCOC(=O)c1ccc(-n2c(CCC(=O)O)ccc2-c2ccccc2)cc1O | 43% (active) |
| CCOC(=O)c1cc(-c2ccc(C)cc2)n(CCC(=O)Nc2ccc(C(C)C)cc2)c1C | 61% |
| Cc1ccc(CNC(=O)CSCc2nc(-c3ccc(Cl)cc3)oc2C)cc1 | 66% |
| O=C(NCCn1cc(SCc2ccc(F)cc2)c2ccccc21)c1c(F)cccc1F | 53% (active) |
| Cc1ccc(N2C(=O)CSC23C(=O)N(CC(=O)NC2CCCCC2)c2ccccc23)cc1 (centres undefined) | 79% |
| Cc1ccc(C)c(NC(=O)C2CCN(S(=O)(=O)c3c(C)noc3/C=C/c3cccs3)CC2)c1 | 63% |
| CCOc1ccc(-c2nnc(SCC(=O)Oc3ccccc3)o2)cc1 | 71% |
| Cc1ccc(CSC2=Nc3ccccc3C3=NC(CCC(=O)N4CCN(c5ccccc5)CC4)C(=O)N23)cc1 (centres undefined) | 85% |
| Cn1cc(S(=O)(=O)N2CCCC2)cc1C(=O)N1CCN(c2cccc(Cl)c2)CC1 | 73% |
| Cc1ccc(Cn2c(=O)c3ccccc3n3c(-c4ccccc4)nnc23)cc1 | 86% |
| CCOc1ccc2oc(=O)cc(CN3CCN(C(=O)c4ccc(OC)c(OC)c4)CC3)c2c1 | 50% |
| CC(=O)N1CCc2c(sc3c2c(=O)n(-c2cccc(Cl)c2C)c(=O)n3Cc2ccccc2C)C1 | 61% |
| Cc1ccc2c(=O)cc(C(=O)Nc3c(C)n(C)n(-c4ccccc4)c3=O)oc2c1 | 39% (active) |
| CCN(CC)c1ccc(C2Nc3ccccc3-c3cc(C)nn32)cc1 (centres undefined) | 7% (active) |
| C=Cc1ccc(Cn2c(C(=O)O)c(CNCc3ccc(F)cc3)c3ccc(C)cc32)cc1 | 86% |
| COc1ccc(CCN2C(=O)c3oc4cc(C)cc(C)c4c(=O)c3C2c2ccc(F)cc2)cc1OC (centres undefined) | 56% |
| COC(=O)c1ccccc1NC(=O)c1cc(CN2CCCC2)on1 | 75% |
| CCCSc1nnc2c(n1)OC(c1ccc(Br)s1)Nc1ccccc1-2 (centres undefined) | 53% |
| CC(C)(C)OC(=O)N1CCC(c2c(C(=O)N3CCN(c4ncccn4)CC3)cnn2-c2ccc(F)cc2F)CC1 | 6% (active) |
| COc1cc(C(=O)Nc2ccc3oc(-c4ccc(C)c(Br)c4)nc3c2)cc(OC)c1OC | 93% |

| SMILES | survival |
| --- | --- |
| N#C/C(=C/c1ccc(-c2ccc(S(N)(=O)=O)cc2)o1)C(=O)Nc1cc(Cl)ccc1Cl | 46% |
| CSc1oc(-c2ccc(F)cc2)nc1S(=O)(=O)c1ccc(Br)cc1 | 41% (active) |
| Cc1ccc(OCC(=O)Nc2ccc(S(=O)(=O)Nc3cc(C)on3)cc2)c(Br)c1 | 56% |
| CCC(=O)Nc1cccc(-c2nc3ccccc3[nH]2)c1C | 94% |
| Cc1cccc(NC(=O)c2sc3nc4n(c(=O)c3c2C)N=C(c2ccc(F)cc2)CS4)c1C | 99% |
| Cc1ccc(CSc2n[nH]c(-c3ccccc3O)n2)cc1 | 62% |
| Clc1ccc(-c2nnn3c2nc(NCc2ccc4c(c2)OCO4)c2ccccc23)cc1 | 59% |
| O=C(CN1CCC(n2nnc3cc(C(F)(F)F)ccc32)CC1)Nc1ccc(N2CCCC2)cc1 | 86% |
| Cc1cc(C)c2[nH]c(=O)c(CN(Cc3ccco3)C(=S)NCCCN3CCOCC3)cc2c1 | 78% |
| COc1ccc(-n2ccnc(NCc3cccs3)c2=O)cc1 | 20% (active) |
| O=C(CCCCn1c(=O)c2ccccc2n(Cc2ccccc2F)c1=O)NCc1ccccc1Cl | 97% (active) |
| COc1ccc(CNC(=O)c2cc3c(=O)n(Cc4ccc(OC)cc4)ccc3nc2C)cc1 | 66% |
| O=C1CC(c2nc3ccccc3n2CCCCOc2ccccc2)CN1c1ccccc1Cl (centres undefined) | 58% |
| O=C(CSc1nc2c(c(=O)[nH]1)CCCC2)Nc1ccc(Br)cc1 | 58% |
| CCN1CCN(CCCNC(=O)c2cnn(-c3ccc(C)cc3C)c2C2CCN(C(=O)OC(C)(C)C)CC2)CC1 | 144% |
| Cc1ccc(-c2noc(-c3ccccc3NC(=O)C3CC(=O)N(c4ccc(C)cc4)C3)n2)cc1 (centres undefined) | 48% |
| Cn1c(=O)c2c(nc(CN3CCN(c4ccccc4F)CC3)n2Cc2ccccc2F)n(C)c1=O | 92% |
| COc1ccc(C(=O)c2sc(Nc3cc(Cl)ccc3C)nc2N)cc1OC | 131% |
| CCOC(=O)c1cnc2cc(-c3ccc(Cl)cc3)nn2c1-c1ccccc1 | 68% |
| CCOc1ccc(Nc2cc(C)nc3nncn23)cc1 | 60% |
| O=C(NCc1ccccc1)c1nn(-c2ccccc2)nc1CO | 108% |
| Cc1cccc(Cn2c(=O)n(Cc3ccc4c(c3)OCO4)c(=O)c3oc4ccccc4c32)c1 | 77% |
| CCc1ccc(NC(=O)CSc2ccc3nnc(CCNS(=O)(=O)c4ccc(OC)cc4)n3n2)cc1 | 81% |

| SMILES | survival |
| --- | --- |
| O=C(C1CC1)N1CCc2cc(Br)cc(S(=O)(=O)N3CCN(c4cccc(Cl)c4)CC3)c21 | 62% |
| COc1cc2[nH]c(=O)n(Cc3ccc(C(=O)N4CCN(c5cc(Cl)ccc5C)CC4)cc3)c(=O)c2cc1OC | 58% |
| COc1ccc(NC(=O)c2sc3nc(C(F)(F)F)cc(C)c3c2N)cc1OC | 140% |
| CC1CCCCN1c1c(S(=O)(=O)c2ccc(Cl)cc2)cnc2ccccc12 (centres undefined) | 102% |
| CCc1ccc(NC(=O)CC2C(=O)N(c3ccc(OC)cc3)C(=O)N2Cc2ccc(OC)cc2)cc1 (centres undefined) | 100% |
| CCOC(=O)Cn1c(=N)n(CCOc2ccc(OC)cc2)c2ccccc21 | 43% (active) |
| CCOc1ccc(CCNC(=O)Cn2c(=O)c3cccn3c3ccc(F)cc32)cc1OCC | 74% |
| O=C(O)c1ccccc1C(=O)Nc1ccc(Br)c2cccnc12 | 49% |
| CCS(=O)(=O)c1ncc(N(Cc2ccccc2)Cc2ccco2)c(C(=O)Nc2ccc(C)c(C)c2)n1 | 52% |
| O=C(COc1ccccc1)Nc1ccc(C(=O)OCc2cc(=O)n3nc(C4CC4)sc3n2)cc1 | 76% |
| Cc1ccccc1NC(=O)CSc1nnc(-c2cccs2)o1 | 71% |
| CCOc1cc(CNc2ccc(C(=O)O)cc2)ccc1OCc1ccccc1 | 47% (active) |
| CCCOc1ccc(CNC(=O)C(CC)n2nc(C)c3sc4ccccc4c3c2=O)cc1 (centres undefined) | 69% |
| COc1cccc(C(=O)Nc2ccc3nc(SCC(=O)N4CCc5ccccc54)sc3c2)c1 | 59% |
| CC(C(=O)Nc1ccccc1)n1nnc2sc3c(c2c1=O)CCCC3 (centres undefined) | 61% |
| CC(C)OCCCNC(=O)CN1C(=O)COc2ccc(S(=O)(=O)N3CCOCC3)cc21 | 79% |
| Nc1nc(N)c(S(=O)(=O)c2ccccc2)c(Nc2ccc(F)cc2)n1 | 72% |
| Cn1c(=O)c2c(nc(SCC(=O)Nc3ccccc3)n2Cc2ccccc2F)n(C)c1=O | 43% (active) |
| O=C(CC1Nc2ccccc2NC1=O)Nc1cccc2ccccc12 (centres undefined) | 93% |
| CN(C(=O)CSc1nc(-c2ccco2)cc(C(F)(F)F)n1)c1ccccc1 | 92% |
